Experiment [1] in a line: qHTS assay to identify small molecule agonists of the androgen receptor (AR) signaling pathway in the presence of an antagonist - cell viability counter screen (AID 1259379). Note: nearly all actives have a fitted effect of over 25% in size. Note: potency is the fitted concentration of half-maximal effect. Put shortly:
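Seed MDA-kb2 at 3,000 cells/well; incubate 5 hr, 37C, 0% CO2. Add nilutamide to 3.0uM final, then pin compounds at 15 concentrations. Incubate 16 hr. Add CellTiter-Fluor at 15 hr, read fluorescence after 1 hr.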

Experiment [2] has as its target Androgen receptor (Homo sapiens) (UniProt P10275). In words: qHTS assay to identify small molecule agonists of the androgen receptor (AR) signaling pathway in the presence of an antagonist (AID 1259381; calls by dose curve; note: nearly all actives have a fitted effect of over 15% in size). Put shortly: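 Test compounds at 15 concentrations were incubated for 16hr with MDA-kb2 reporter cells in presence of 3.0uM nilutamide (final). Signal: ONE-Glo luciferase luminescence.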

In experiment [3] the target is Estrogen receptor (Homo sapiens) (UniProt P03372). In words: qHTS assay to identify small molecule agonists of the estrogen receptor alpha (ER-alpha) signaling pathway in the presence of an antagonist (AID 1259383; calls by dose curve; note: top concentration of the series differs between compounds; nearly all actives have a fitted effect of over 15% in size). A digest of the protocol: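 Stably transfected VM7Luc4E2 reporter cells, kept 5 days in charcoal-stripped serum, received ICI-182,780 at 10.0nM final before compound addition. Following 22hr incubation at 37C and 5% CO2, luciferase signal was read by luminescence.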
Estrogen receptor (Homo sapiens), sequence (P03372 whole entry, looked up): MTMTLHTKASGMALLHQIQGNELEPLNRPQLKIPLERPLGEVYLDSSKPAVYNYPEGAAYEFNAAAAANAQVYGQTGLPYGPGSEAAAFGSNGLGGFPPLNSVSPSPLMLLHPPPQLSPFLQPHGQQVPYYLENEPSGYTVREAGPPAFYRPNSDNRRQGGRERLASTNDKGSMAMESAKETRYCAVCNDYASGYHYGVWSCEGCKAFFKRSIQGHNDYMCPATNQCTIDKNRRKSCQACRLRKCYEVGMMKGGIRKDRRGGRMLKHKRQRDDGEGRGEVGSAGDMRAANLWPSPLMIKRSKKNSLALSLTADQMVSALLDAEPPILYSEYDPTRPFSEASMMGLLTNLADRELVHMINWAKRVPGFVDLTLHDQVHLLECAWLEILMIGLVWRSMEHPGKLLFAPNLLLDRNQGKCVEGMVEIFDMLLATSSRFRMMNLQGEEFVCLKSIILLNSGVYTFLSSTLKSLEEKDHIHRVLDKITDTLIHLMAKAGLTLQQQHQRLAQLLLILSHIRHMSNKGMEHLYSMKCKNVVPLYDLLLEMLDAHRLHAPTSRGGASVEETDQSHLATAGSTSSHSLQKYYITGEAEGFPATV
(In general: qHTS replaces the single test concentration by a dilution series.)

Experiment [4] is described as follows: qHTS assay to identify small molecule agonists or antagonists of the thyroid stimulating hormone receptor (TSHR) signaling pathway - wild type cell line counter screen (AID 1259384; calls by dose curve). A digest of the protocol: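 Wild-type Hek293 cells, 800/well, 18 h at 37C, then compound with Ro20-1724 for 30 min RT. cAMP by HTRF (cAMP-d2/anti-cAMP cryptate), 1 h RT, fluorescence read. 15 concentrations, triplicates.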

Experiment [5] concerns the target Thyrotropin receptor (Homo sapiens) (UniProt P16473). The experiment is described as follows: qHTS assay to identify small molecule antagonists of the thyroid stimulating hormone receptor (TSHR) signaling pathway (AID 1259385; calls by dose curve; note: nearly all actives have a fitted effect of over 20% in size; note: potency is the fitted concentration of half-maximal effect). A digest of the protocol:
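TSHR-HEK293 cells (800/well) plated 18 h, then compounds with Ro20-1724 and TSH at 1.5 ng/mL final, 30 min at room temperature. cAMP quantified by HTRF (cAMP-d2/anti-cAMP-cryptate, 1 h); 15 concentrations in triplicate.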

Experiment [6] in a line: qHTS assay to identify small molecule agonists of the estrogen receptor alpha (ER-alpha) signaling pathway in the presence of an antagonist - cell viability counter screen (AID 1259386).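 Note: cells exposed to compounds for 22 h at 37 °C before the viability read; nearly all actives have a fitted effect of over 30% in size.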 Note: potency is the fitted concentration of half-maximal effect. A digest of the protocol: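 Viability counter screen using VM7Luc4E2 (full-length ER-alpha, four ERE-luciferase). The cells were treated with compounds alongside ICI-182,780 10.0nM for 22hr, and live-cell protease fluorescence was quantified with CellTiter-Fluor.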

A short description of experiment [7]: qHTS assay to identify small molecule agonists of the estrogen receptor beta (ER-beta) signaling pathway - cell viability counter screen (AID 1259380). Note: nearly all actives have a fitted effect of over 30% in size. Note: potency is the fitted concentration of half-maximal effect. A digest of the protocol: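 CellTiter-Glo read, 30 min RT, same wells as bla assay; cells ER-beta-UAS-bla HEK293T; 16 hr compound, 37C; medium 2% charcoal-stripped FBS.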
A short description of experiment [8]: qHTS assay to identify small molecule antagonists of the estrogen receptor beta (ER-beta) signaling pathway - cell viability counter screen (AID 1259382). Note: nearly all actives have a fitted effect of over 55% in size. Note: potency is the fitted concentration of half-maximal effect. A digest of the protocol: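 In this multiplexed counter screen, cells were seeded at 2,000 per well in medium with 2% charcoal-stripped FBS and incubated 6 hr before compound and 1nM final E2 were added. Sixteen hours later, ATP-based luminescence reported viability.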

Experiment [9] has as its target Progesterone receptor (Homo sapiens) (UniProt P06401). In words: qHTS assay to identify small molecule agonists of the progesterone receptor (PR) signaling pathway (AID 1346784; calls by dose curve; note: nearly all actives have a fitted effect of over 30% in size). A digest of the protocol: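 Reporter assay, GripTite PR-UAS-bla HEK 293T cells: 16 hr exposure to DMSO-dissolved compounds at 37C, 5% CO2, in steroid-depleted (2% charcoal-stripped FBS) medium; beta-lactamase measured by FRET fluorescence.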

Values joined by “and” are separate entries in the source; they are usually repeats but may differ in a detail not shown here. Identical values can stand only once. Results filed as inconclusive are left out. Active and inactive are the calls of the source. Unless noted, calls come from the whole dose curve; as a rule, active = well fitted curve in the direction sought with a large enough effect in the repeat runs; inconclusive = weak or mixed curves; inactive = no such curve, though single readings can be large; an effect the other way counts as inactive or inconclusive.

Androgen receptor (Homo sapiens), sequence (P10275 whole entry, looked up): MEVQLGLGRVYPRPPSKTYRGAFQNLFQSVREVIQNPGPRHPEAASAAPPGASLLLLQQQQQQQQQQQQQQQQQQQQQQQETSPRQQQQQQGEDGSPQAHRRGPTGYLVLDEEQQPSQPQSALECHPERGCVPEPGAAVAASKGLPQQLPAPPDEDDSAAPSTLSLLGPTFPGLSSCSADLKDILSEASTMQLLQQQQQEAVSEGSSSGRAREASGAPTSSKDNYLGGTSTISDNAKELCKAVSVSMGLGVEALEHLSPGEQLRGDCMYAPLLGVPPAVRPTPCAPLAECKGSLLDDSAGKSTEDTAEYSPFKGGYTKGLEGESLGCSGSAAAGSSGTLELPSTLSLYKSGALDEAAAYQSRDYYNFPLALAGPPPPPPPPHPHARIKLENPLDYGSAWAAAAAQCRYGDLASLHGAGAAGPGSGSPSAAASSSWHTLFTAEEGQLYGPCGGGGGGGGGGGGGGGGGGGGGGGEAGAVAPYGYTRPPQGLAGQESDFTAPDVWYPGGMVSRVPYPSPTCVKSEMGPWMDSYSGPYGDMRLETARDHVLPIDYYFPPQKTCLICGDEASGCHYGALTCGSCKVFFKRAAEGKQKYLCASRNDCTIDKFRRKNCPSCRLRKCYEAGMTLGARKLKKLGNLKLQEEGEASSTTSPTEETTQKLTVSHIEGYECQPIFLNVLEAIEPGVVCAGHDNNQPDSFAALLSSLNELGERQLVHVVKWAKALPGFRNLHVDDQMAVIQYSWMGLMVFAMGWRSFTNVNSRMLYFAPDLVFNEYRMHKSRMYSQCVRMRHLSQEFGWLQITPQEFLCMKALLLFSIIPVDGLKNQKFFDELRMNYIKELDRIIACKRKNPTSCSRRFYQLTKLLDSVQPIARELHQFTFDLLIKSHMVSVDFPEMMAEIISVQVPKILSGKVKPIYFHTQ
Thyrotropin receptor (Homo sapiens), sequence (P16473 whole entry, looked up): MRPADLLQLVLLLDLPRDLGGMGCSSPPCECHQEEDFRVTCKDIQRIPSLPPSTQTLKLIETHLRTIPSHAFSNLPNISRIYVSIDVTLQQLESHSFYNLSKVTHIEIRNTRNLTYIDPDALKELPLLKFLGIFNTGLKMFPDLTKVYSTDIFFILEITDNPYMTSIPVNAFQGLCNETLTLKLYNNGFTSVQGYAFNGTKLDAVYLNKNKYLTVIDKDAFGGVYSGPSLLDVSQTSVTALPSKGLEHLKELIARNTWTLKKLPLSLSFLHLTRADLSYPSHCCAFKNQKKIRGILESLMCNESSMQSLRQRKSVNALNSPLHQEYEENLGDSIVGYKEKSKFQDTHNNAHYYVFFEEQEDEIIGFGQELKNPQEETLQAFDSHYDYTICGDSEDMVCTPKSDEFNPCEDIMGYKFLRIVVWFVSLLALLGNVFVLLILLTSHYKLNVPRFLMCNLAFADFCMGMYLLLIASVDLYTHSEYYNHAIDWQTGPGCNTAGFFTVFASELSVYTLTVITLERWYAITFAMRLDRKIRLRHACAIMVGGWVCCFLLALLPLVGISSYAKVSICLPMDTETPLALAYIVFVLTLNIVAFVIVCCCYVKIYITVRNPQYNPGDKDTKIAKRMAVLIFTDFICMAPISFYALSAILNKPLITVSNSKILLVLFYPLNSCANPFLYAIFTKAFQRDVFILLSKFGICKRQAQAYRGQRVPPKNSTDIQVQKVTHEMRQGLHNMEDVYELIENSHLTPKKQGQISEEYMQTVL
Progesterone receptor (Homo sapiens), sequence (P06401 whole entry, looked up): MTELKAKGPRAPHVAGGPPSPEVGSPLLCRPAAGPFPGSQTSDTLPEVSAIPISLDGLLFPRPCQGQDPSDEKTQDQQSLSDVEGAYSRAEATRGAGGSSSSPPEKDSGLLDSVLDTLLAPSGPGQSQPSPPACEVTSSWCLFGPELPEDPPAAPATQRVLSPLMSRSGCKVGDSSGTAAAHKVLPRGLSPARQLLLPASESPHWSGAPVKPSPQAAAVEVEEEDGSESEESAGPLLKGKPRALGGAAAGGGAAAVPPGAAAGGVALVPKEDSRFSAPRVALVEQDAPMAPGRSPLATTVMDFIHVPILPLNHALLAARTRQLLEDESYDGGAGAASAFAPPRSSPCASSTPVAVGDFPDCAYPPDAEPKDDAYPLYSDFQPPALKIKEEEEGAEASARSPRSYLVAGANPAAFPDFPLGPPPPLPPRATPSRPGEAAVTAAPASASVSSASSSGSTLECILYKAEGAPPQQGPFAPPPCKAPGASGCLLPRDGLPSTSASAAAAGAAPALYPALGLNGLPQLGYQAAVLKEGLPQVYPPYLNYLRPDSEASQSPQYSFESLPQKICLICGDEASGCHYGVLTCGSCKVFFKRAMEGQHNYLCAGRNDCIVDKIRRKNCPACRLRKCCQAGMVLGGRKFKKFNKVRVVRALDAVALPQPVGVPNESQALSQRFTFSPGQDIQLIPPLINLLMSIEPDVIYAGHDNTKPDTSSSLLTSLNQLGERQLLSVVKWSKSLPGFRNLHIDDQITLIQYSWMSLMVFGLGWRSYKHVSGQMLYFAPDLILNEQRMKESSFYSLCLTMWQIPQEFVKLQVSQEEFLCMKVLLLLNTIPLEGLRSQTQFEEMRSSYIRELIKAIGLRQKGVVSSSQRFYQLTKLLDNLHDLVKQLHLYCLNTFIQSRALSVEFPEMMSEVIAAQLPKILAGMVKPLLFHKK

For `CCCCCCOc1ccc(O)cc1`, the Potency entry in experiment [1], in experiment [2], in [3], in experiment [5] and in [6] was “inactive” in each case. Besides, in experiment [4], the compound was classed as inactive.

With `CN(C)CCCN1c2ccccc2CCc2ccccc21`, the Potency in [1] was 61.1 µM (active); in [7], 30.6 µM (active) and 23.7 µM (active); in experiment [8] it was 27.3 µM (active) and 23.7 µM (active). The Potency entry in experiment [6] was “inactive”.

Turning to `O=C(NO)c1ccccc1`, the Potency result in experiment [1] and in [2] was “inactive” each time. Also, the compound was classed as inactive in experiment [4].

In the case of `CCc1cccc(CC)c1NC(=O)C(=O)O`, the Potency entry in experiment [1], in [2], in [8], in experiment [5] and in [6] was “inactive” in each case. Moreover, the outcome in experiment [4] and in [9] was inactive.

Consider `COc1cccc(O)c1`, for which the Potency entry in experiment [1], in [7], in [8] and in experiment [6] was “inactive” each time. Further, the outcome in experiment [9] was inactive.

Consider `C=CC(=O)OCCOCC(CC)(COCCOC(=O)C=C)COCCOC(=O)C=C`, for which the figures for the Potency in experiment [1], in experiment [7] and in [6] were 40.2 µM (active), 89.9 µM (active) and 35.8 µM (active), respectively. The result in [4] was inactive. The Potency result in experiment [5] is “inactive”.

With `S=P(N1CC1)(N1CC1)N1CC1`, the Potency result in experiment [1], in experiment [7], in experiment [8] and in experiment [6] was “inactive” each time. The call in experiment [4] and in experiment [9] was inactive.

`CNC(=S)NN`: the Potency result in experiment [1], in [3], in experiment [5] and in [6] was “inactive” in each case. Also, the Potency in experiment [7] is 17.2 µM (active). Moreover, in experiment [4], the compound was classed as inactive.

Turning to `CCCCCCCCCCCC(=O)N(CC)CC`, the Potency result in experiment [1], in [7], in experiment [8] and in [6] was “inactive” throughout. In addition, the compound was classed as inactive in experiment [4] and in experiment [9].

`CCC(C)c1cc([N+](=O)[O-])cc([N+](=O)[O-])c1OC(=O)OC(C)C` (stereo not drawn): the Potency in [1] was 61.1 µM (active); in experiment [6], 54.5 µM (active). For the same compound, the Potency entry in [2], in experiment [8] and in experiment [5] was “inactive” each time. Also, in [4], the compound was called inactive.

As for `C/C=C/C=N/NC(=O)c1ccncc1`, the Potency result in experiment [1], in [7], in experiment [8] and in experiment [6] was “inactive” each time. Besides, the compound was classed as inactive in experiment [4] and in experiment [9].

Turning to `CCCCCCCCCCCCCOP(=O)(O)O`, the Potency result in experiment [1], in experiment [8] and in experiment [5] was “inactive” in each case. In addition, the call in experiment [4] was inactive.

As to `CCCCCCOc1cc(C)c(O)c(C)c1C`, the Potency in experiment [7] is 55.1 µM (active); in experiment [8], 61.9 µM (active); in experiment [5] it was 55.1 µM (active). Moreover, the call in experiment [4] was inactive.

On to `Cc1cccc(C)c1NC(=O)CN1CCN(CCCC(c2ccc(F)cc2)c2ccc(F)cc2)CC1`, for which the Potency in experiment [7] and in experiment [8] was 26.6 µM (active) in each case. For the same compound, the compound was called inactive in experiment [4].

On to `O=Nc1ccc(NO)cc1`, for which the Potency entry in experiment [7], in experiment [8], in experiment [3] and in experiment [6] was “inactive” each time. For the same compound, the outcome in experiment [9] was inactive.

Regarding `CC(CN(C)C)CN1c2ccccc2CCc2ccccc21` (stereo not drawn), the Potency is 26.6 µM (active) in experiment [7], 23.7 µM (active) in [8] and 29.8 µM (active) in experiment [5]. In addition, the Potency entry in experiment [3] and in [6] was “inactive” throughout. In addition, the outcome in experiment [4] and in [9] was inactive.

In the case of `N#CSCSc1nc2ccccc2s1`, the Potency in experiment [7] is 8.63 µM (active). The Potency result in experiment [2] and in experiment [6] was “inactive” in each case. In experiment [4], the outcome was inactive.

Consider `C1CC(COCC2CO2)CCC1COCC1CO1` (stereo not drawn), for which the Potency result in experiment [1], in experiment [8], in experiment [3], in [5] and in [6] was “inactive” throughout. For the same compound, the call in [4] was inactive.

For the compound `Brc1ccccc1-c1ccccc1`, the Potency entry in experiment [1], in experiment [8] and in experiment [6] was “inactive” in each case. The result in [4] was inactive.

In the case of `CCN(CC)CCNc1ccc(CO)c2sc3ccccc3c(=O)c12`, the Potency in experiment [7] is 10.6 µM (active); in experiment [8] it was 11.9 µM (active); in experiment [6], 10.6 µM (active). Further, in experiment [3], the Potency result was “inactive”.

With `CCCC(CC)CCCCCCCN` (stereo not drawn), in experiment [1], the Potency is 62.6 µM (active). The Potency entry in experiment [8], in experiment [3], in experiment [5] and in experiment [6] was “inactive” each time. Besides, the outcome in experiment [4] and in [9] was inactive.

As to `CCCCCCCC/C=C\CCCCCCCC(=O)NCc1ccc(O)c(OC)c1`, the Potency entry in [1], in experiment [8] and in experiment [6] was “inactive” throughout. Besides, the compound was called inactive in experiment [9].

Turning to `CN1CCN(C2Cc3ccccc3Sc3ccc(Cl)cc32)CC1` (stereo not drawn), the Potency in experiment [7] is 21.1 µM (active); in [8], 18.8 µM (active). Besides, the Potency entry in [2], in experiment [3] and in [6] was “inactive” throughout. In experiment [4], the compound was called inactive.

Values taken from PubChem BioAssay (Tox21).
